Reference: ChEMBL document CHEMBL3433997, “St. Jude Leishmania screening dataset” (2016)

Assays:
Type in all cases: functional
[1] = target: Solute carrier family 2, facilitated glucose transporter member 1 (Homo sapiens) (UniProt P11166); assay: ST_JUDE_LEISH: Cytotoxicity at 2uM final concentration against transgenic Leishmania Mexicana promastigotes LmGLUT1 that are glucose transport deficient and complemented with the human glucose transporter GLUT1. Activity is measured by DNA content using SYBR green in vitro
Chain of Solute carrier family 2, facilitated glucose transporter member 1 (Homo sapiens) (P11166 whole entry): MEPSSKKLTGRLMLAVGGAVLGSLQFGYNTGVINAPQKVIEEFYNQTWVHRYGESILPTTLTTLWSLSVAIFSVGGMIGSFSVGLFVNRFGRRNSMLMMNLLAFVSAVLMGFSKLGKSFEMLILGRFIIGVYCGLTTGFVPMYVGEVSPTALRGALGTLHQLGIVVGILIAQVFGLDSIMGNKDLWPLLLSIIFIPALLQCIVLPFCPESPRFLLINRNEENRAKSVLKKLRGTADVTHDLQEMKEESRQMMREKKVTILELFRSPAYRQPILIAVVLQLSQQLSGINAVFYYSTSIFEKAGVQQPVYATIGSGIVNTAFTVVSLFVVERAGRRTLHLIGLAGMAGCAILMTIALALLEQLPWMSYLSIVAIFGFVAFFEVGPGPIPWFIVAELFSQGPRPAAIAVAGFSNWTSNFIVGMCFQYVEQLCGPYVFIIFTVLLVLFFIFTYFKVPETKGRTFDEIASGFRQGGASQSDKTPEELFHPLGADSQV

[2] = target: Hexose transporter 1 (Plasmodium falciparum) (UniProt O97467); assay: ST_JUDE_LEISH: Cytotoxicity at 2uM final concentration against transgenic Leishmania Mexicana promastigotes LmPfHT that are glucose transport deficient and complemented with the Plasmodium falciparum hexose transporter. Activity is measured by DNA content using SYBR green in vitro
[3] = target: Glucose transporter (Leishmania mexicana) (UniProt O61059); assay: ST_JUDE_LEISH: Cytotoxicity at 2uM final concentration against transgenic Leishmania Mexicana promastigotes LmGT2 that are glucose transport deficient and complemented with the L. Mexicana glucose transporter 2. Activity is measured by DNA content using SYBR green in vitro

Row | Structure (SMILES) | inhibition [1] [%] | inhibition [2] [%] | inhibition [3] [%]
1 | c1ccc(COc2ccnc(NCCCOc3cccc(CN4CCCCC4)c3)c2)cc1 | 1.52 | 1.04 | -0.05
2 | Oc1ccc(CN2CCC(NCc3cccc4ccccc34)CC2)cc1 | 12.4 | 11.6 | 9.93
3 | CC(C)CNC(=S)N1CCCN(c2nc3ccc(Cl)cc3s2)CC1 | 3.18 | 2.71 | 0.2
4 | Cc1ccccc1C1CCN(c2ccc(NC(=O)c3ccc(Cl)nc3)cc2)CC1 | 3.34 | -3.74 | 3.84
5 | C#CCCC(=O)Nc1cccc(-c2cccc(-c3nc4cccc(C)c4[nH]3)c2)c1 | 3.2 | 1.23 | -1.87
6 | O=[N+]([O-])c1cccc(Nc2cncc(-c3ccc(CO)cc3)c2)c1 | 2.04 | 0.66 | 0.83
7 | CC(O)CNc1nc2ccccc2n1CC(=O)Nc1cccc(C(=O)Nc2cccc(C(F)(F)F)c2)c1 (stereo unspecified) | 1.41 | 1.81 | 4.48
8 | C=CC[C@@H](C(=O)OCC)[C@@H]1[C@@H](N(CC=C)C(=O)OC(C)(C)C)CCN1C(=O)OCc1ccccc1 | 2.71 | 1.22 | 1.42
9 | CN1CCN(CCCCNc2c3ccccc3nc3ccccc23)CC1 | 23 | 11.7 | 14.6
10 | Nc1nc(N)c2c(Cl)c(CNc3cccc(C(=O)O)c3)ccc2n1 | 3.95 | 2.84 | 3.26
11 | Cc1noc(C)c1-c1ccc2c(Nc3ccc(Cl)cc3)c(C(N)=O)cnc2c1 | 24.3 | 29.3 | 12.9
12 | CCNc1cc(C)nc(Nc2ccccc2)n1 | 15.2 | 5.92 | 3.47
13 | Oc1ccc2[nH]c(-c3cccc(F)c3)nc2c1CNCc1ccccc1 | 9.11 | 3.29 | 2.86
14 | O=C(NC1CCN(Cc2ccccc2)C1)c1ccc(Nc2ccc(Br)cc2)nc1 (stereo unspecified) | 1.79 | 0.12 | -1.43
15 | C=C[C@]1(C)C[C@@H](OC(=O)c2cncn(COC)c2=O)[C@]2(C)[C@H](C)CC[C@]3(CCC(=O)[C@H]32)[C@@H](C)[C@@H]1O | -0.03 | -0.92 | 0.15
16 | Cc1ccccc1CNc1noc(-c2c(-c3ccccc3)noc2C)n1 | -2.97 | 2.16 | 6.28
17 | O=C(Cc1cccs1)NC(CCCN1CCC(Oc2cccc(Cl)c2)CC1)c1ccc(Cl)c(Cl)c1 (stereo unspecified) | 1.97 | -1.59 | -1.89
18 | O=C(Nc1ccc(-c2nc3ccccc3[nH]2)cc1)c1ccc(Cl)s1 | 3.19 | 2.35 | 1.71
19 | CC(C)(Oc1ccc(Cl)cc1)C(=O)NCCC1CCN(CCCCCNC(=O)/C=C/c2ccc(Cl)c(Cl)c2)CC1 | 6.53 | 7.08 | 2.35
20 | O=C(Nc1cccc(Cl)c1Cl)N1CCc2cc3nccc(N4CCN5CCC[C@H]5C4)c3cc21 | -0.2 | 1.06 | 3.39
21 | CCOc1ccc2[nH]c(C)cc(=NN=Cc3cccc(C)n3)c2c1 | 3.19 | 7.58 | 2.54
22 | Cc1cccc(C(=O)NC(NC(=S)Nc2cc(Cl)ccc2Cl)C(Cl)(Cl)Cl)c1 (stereo unspecified) | -0.37 | -1.9 | -2.85
23 | CN1CCC(Oc2ccc(CN3CC[C@H](NC(=O)c4ccc(Cl)c(F)c4)C3)c3ccccc23)C1 (stereo partly specified) | 0.38 | 3.36 | 2.67
24 | Cc1cc(N[C@@H](CC(C)C)C(=O)NCc2cccc(F)c2)nc(NCC2CCCCC2)n1 | 5.8 | 4.61 | 2.2

Row | Structure (SMILES) | inhibition [1] [%] | inhibition [2] [%] | inhibition [3] [%]
25 | FC(F)(F)c1cccc(C=NNc2nc3ccccc3[nH]2)c1 | 10.7 | 8.25 | 5.13
26 | CC(C)c1ccc(OCC(O)CN(C)C(C)C(O)c2ccccc2)c(Br)c1 (stereo unspecified) | 5.55 | 12.5 | 10.4
27 | c1ccc2c(C3CCN(CCCCOc4ccc5c(c4)CCN(C4CCC4)CC5)CC3)c[nH]c2c1 | -2.06 | 3.7 | 4.47
28 | CN(C)c1ccc(C=CC(=O)NC(=O)c2ccccc2O)cc1 | 3.19 | 2.19 | 1.56
29 | CCCCCCCCc1c(C)[nH]c(C)c(Cl)c1=O | 0.5 | 0.28 | -0.99
30 | Cn1nccc1C(=O)NCCNCc1cccc(-c2cccc(-c3nc4cc(F)ccc4[nH]3)c2)c1 | 3.43 | 3.28 | 1.11
31 | O=c1cc(NCCCNCc2cc3ccc(Br)cc3s2)[nH]c2ccccc12 | -0.97 | -0.27 | 0.6
32 | CCCCCCc1cc(Oc2c(I)cc(C[C@H](N)C(=O)O)cc2I)ccc1O | 0.33 | 1.79 | -0.38
33 | COc1cccc(-c2csc(C(=O)NCC3CCN(Cc4ccc(C(C)C)cc4)C3)c2)c1 (stereo unspecified) | -0.64 | -1.41 | 0.03
34 | C=C[C@H]1CN(CCCCCCC)CC[C@H]1CCNc1ccnc2ccc(OC)cc12 | -2.18 | 3.68 | -1.48
35 | COc1cc2nc(N3CCC(CNC(=O)c4ccc(-c5ccc(C#N)cc5C)cc4)CC3)nc(N)c2cc1OC | 1.67 | 1.27 | 0.49
36 | CCCC(=O)Nc1ccc(OCCCN(Cc2ccccc2OC(F)(F)F)c2ccc(C#N)c(C(F)(F)F)c2)cc1 | 3.69 | 9.22 | 5.47
37 | O=C(NCCCCN1CCC(c2ccc3c(c2OCCCO)CCCC3)CC1)c1ccc(-c2ccc(C(F)(F)F)cc2)cc1 | 1.13 | 3.02 | 2.9
38 | COc1cc(Nc2nccc(N3CCC(NC(=O)Nc4cc(C)ccc4C)C3)n2)cc(OC)c1OC (stereo unspecified) | 1.64 | 1.62 | 2.46
39 | O=C(NC1CCCCN(Cc2ccccc2O)C1)c1cc(F)cc(F)c1 (stereo unspecified) | 4.28 | 5.08 | 3.51
40 | CCCCCc1cc(OC(C)=O)c2c(c1)OC(C)(C)C=C2C1=CCN(Cc2ccccc2)CC1 | 1.74 | 1.45 | -1.92
41 | CCNc1cc(C(=O)N[C@@H](Cc2ccccc2)[C@H](O)CNC2(CC(C)C)CC2)cc(N2CCCCS2(=O)=O)c1 | -1.54 | 4.02 | -0.34
42 | CNCc1ccc(-c2ccc3ccnc(N)c3c2)cc1 | 2.47 | 5.56 | 3.23
43 | CC(C)CNCc1cccc(-c2cccc(CN(CCCN3CCN(C)CC3)C(=O)NC3CCCCC3)c2)c1 | 0.8 | 0.99 | -0.56
44 | COc1ccc2ncc(C#N)c(CCN3CCC(NCc4ccc5c(n4)NC(=O)CS5)CC3)c2n1 | 3.43 | 6.45 | 0.77
45 | O=c1cc(NCCCNCc2cc3c(Cl)cc(Cl)cc3[nH]2)[nH]c2ccccc12 | -0.67 | -0.16 | -0.14
46 | CC(O)C(C)(CO)NCc1ccc2c3c(cccc13)-c1ccccc1-2 (stereo unspecified) | 15.7 | 11.2 | 5.35
47 | COc1ccc(NS(=O)(=O)c2cccc(C(=O)Nc3ccc(C(F)(F)F)cc3)c2)cc1N1CCN(CC(C)C)CC1 | 7.82 | 4.29 | 6.21
48 | COC(=O)Nc1cc(C(F)(F)F)ccc1N1CCC(CNS(=O)(=O)c2ccc(OC)cc2)CC1 | 7.63 | 4.92 | 6.14

Row | Structure (SMILES) | inhibition [1] [%] | inhibition [2] [%] | inhibition [3] [%]
49 | CN1CCN(CCCN(Cc2csc(-c3ccc(CNCc4ccccc4)cc3)n2)C(=O)Nc2cccc(Cl)c2)CC1 | 1.91 | -0.25 | 2.48
50 | CN1CCN(Cc2ccc(-c3ccc4c(Nc5cc(O)c(Cl)cc5F)ccnc4c3)o2)CC1 | 7.47 | 4.6 | 4.5
51 | O=C(NC1CCN(CCN2CCC(c3c[nH]c4ccccc34)CC2)CC1)c1ccc(-c2ccc(C(F)(F)F)cc2)cc1 | 59 | 19.8 | 30.2
52 | Cc1nccn1Cc1cc(C(C)(C)C)c(O)c(C(C)(C)C)c1 | 3.44 | 2.22 | 3.5
53 | O=C(Nc1ccc(Cn2ncc(N3CCCNCC3)c(Cl)c2=O)cc1)Nc1ccc(C(F)(F)F)cc1 | 3.47 | 4.5 | -0.44
54 | CC(=O)Nc1ccc(Nc2cc(C)nc(Nc3ccc(NC(C)=O)cc3)n2)cc1 | 2.12 | 5.08 | 2.71
55 | CCNC(C)(C)CN(Cc1ccc(-c2ccc(C(F)(F)F)cc2)cc1)C(=O)Cn1c(SCc2ccc(F)cc2)nc(=O)c2c1CCC2 | 8.5 | 5.99 | 5.46
56 | c1cc(CNCC2CCCO2)cc(-c2cccc(-c3nc4ccccc4[nH]3)c2)c1 (stereo unspecified) | 1.58 | 1.76 | -0.18
57 | Cc1ccc(CN2CCC(Oc3cccc(NC(=O)c4ccc(C(F)(F)F)cc4)c3)CC2)cc1 | 5.11 | 0.79 | 3.6
58 | Cc1ccc(NC(=O)c2ccnc(N3CCN(c4ccncc4)CC3)c2)cc1F | 3.18 | 4.4 | 4.05
59 | OC(CNc1ccnc(Nc2cccc(Cl)c2)n1)c1cccc(F)c1 (stereo unspecified) | 3.71 | 4.41 | -3.09
60 | O=C(Nc1cc(Cl)c(Cl)cc1NC(=O)c1cccc(-c2ccccc2)c1O)c1cccc(-c2ccccc2)c1O | 5.1 | 0.97 | 2.6
61 | CC(=O)N[C@H](C(=O)Nc1cccc(-c2ccc(-c3nc4cccc(C)c4[nH]3)s2)c1)C(C)C | 3.65 | 2.85 | 2.08
62 | O=C(NC1CCN(Cc2ccccc2)CC1)c1cc(-c2ccncc2)c(-c2ccc(Cl)c(O)c2)o1 | 2.8 | 1.63 | 0.77
63 | COc1cc2nc(N3CCC(CNC(=O)/C=C/c4ccccc4F)CC3)nc(N)c2cc1OC | 8.22 | 7.84 | 4.27
64 | COc1ccc(CNCc2ccc(-c3ccc(-c4nc5cccc(C)c5[nH]4)cc3)cc2)cc1 | 18.1 | 17.2 | 10.3
65 | c1cncc(-c2cc(N3CCc4ccccc4C3)nc(-c3ccncc3)n2)c1 | 8.78 | 7.89 | 4.28
66 | COc1ccc(NC(=O)CSc2nc(-c3ccccc3Cl)ns2)cc1 | 1.15 | -1.47 | -2.13
67 | CC1CCN(c2nc(C(=O)Nc3cccc4c3CCCC4)c(C(C)C)s2)CC1 | 3.26 | 4.73 | 6.09
68 | CC(OC(=O)c1ccc(C(=O)NCC2CC2)cc1)C(C)(C)C (stereo unspecified) | 4.1 | 3.44 | -0.96
69 | Cc1cccc2nc(-c3cccc(-c4cccc(CNCCNC(=O)c5ccnn5C)c4)c3)[nH]c12 | -1.89 | -1.71 | -2.41
70 | COc1ccc(CC2(CO)CCN(Cc3ccc(O)c(Cl)c3)CC2)cc1 | 9.35 | 7.92 | 5.84
71 | COc1cc2nc(NCCc3ccccc3)nc(NCc3ccc(C#N)cc3)c2cc1OC | 3.59 | 6.39 | 2.83
72 | Cc1cc(=NN=Cc2ccccc2)c2cc(C(F)(F)F)ccc2[nH]1 | 8.02 | 8.87 | 6.17
